Results taken from PubChem BioAssay (NCI).
Compounds without any hit were thinned out: in the full panel of roughly 83,000, 20% have a hit.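 Interpretation: 100, growth as untreated; towards 0, rising growth inhibition; 0, no net growth; 0 to -100, cell death. Compounds scoring below 10 were considered active.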 The source made the active and inactive calls.

What was measured:
Assay in all cases: NCI-60 one-dose screen, 48 h (100 = growth as untreated, 0 = no growth, -100 = all killed)
Conditions in all cases: 10 µM unless noted
[1] = test system: HCT-15 colon
[2] = test system: HT29 colon
[3] = test system: SNB-19 CNS
[4] = test system: U251 CNS
[5] = test system: PC-3 prostate
[6] = test system: SK-MEL-5 melanoma
[7] = test system: UACC-62 melanoma
[8] = test system: LOX IMVI melanoma
[9] = test system: SK-MEL-28 melanoma
[10] = test system: SK-MEL-2 melanoma
[11] = test system: EKVX NSCLC
[12] = test system: SN12C renal
[13] = test system: UO-31 renal
[14] = test system: TK-10 renal
[15] = test system: ACHN renal
[16] = test system: CAKI-1 renal
[17] = test system: A498 renal
[18] = test system: CCRF-CEM leukemia
[19] = test system: MOLT-4 leukemia

Measured: growth

O=C1/C(=C/c2ccccc2)CN(CCC(=O)N2C/C(=C\c3ccccc3)C(=O)/C(=C/c3ccccc3)C2)C/C1=C\c1ccccc1
inactive: [1] 18.8% | [3] 52.9% | [5] 51.3% | [6] 60.5% | [7] 70.2% | [9] 91.9% | [10] 92.1% | [11] 63.6% | [12] 68.3% | [13] 47.7% | [14] 98.5% | [15] 62.1% | [16] 61.7% | [17] 60.8% | [19] 29.5%
active: [2] -13.5% | [4] 8.91% | [8] -51.4% | [18] 9.77%

COc1ccc(S(=O)(=O)NCCCNc2nccc(-c3c(-c4cccc(N)c4)nc4sccn34)n2)cc1
inactive: [1] 89.2% | [2] 59.7% | [3] 110% | [4] 106% | [5] 81.4% | [6] 81.3% | [7] 53% | [8] 96.4% | [9] 93.1% | [10] 113% | [11] 96.3% | [12] 76.7% | [13] 76.4% | [14] 134% | [15] 78.8% | [17] 91.2% | [18] 78.4% | [19] 75.5%

C=C1CC2(OC1=O)C(=O)N(CCCCCCCCCCCCN1C(=O)C3(CC(=C)C(=O)O3)c3ccccc31)c1ccccc12 (centres undefined)
inactive: [1] 65% | [2] 86.7% | [3] 89.5% | [4] 74.3% | [5] 64.7% | [6] 86.4% | [7] 78.9% | [9] 89.3% | [10] 73.3% | [11] 98% | [13] 76.6% | [14] 96.1% | [15] 97.8% | [16] 80.2% | [17] 59.5%
active: [8] 4.86% | [18] 4.77% | [19] 2.36%

COc1ccc(/C=C2\CN(C(=O)CCN3CCC(=NO)CC3)C/C(=C\c3ccc(OC)cc3)C2=O)cc1
active: [1] -12.8% | [2] -48.2% | [3] 8.36% | [4] -46.2% | [6] -55.7% | [7] -70.2% | [8] -91.8% | [9] -30.5% | [12] -52% | [13] -87.7% | [15] -41.7% | [18] 0.63% | [19] 0.493%
inactive: [5] 12.1% | [10] 89.4% | [11] 28% | [14] 21.5% | [16] 11.3% | [17] 36.1%

O=[N+]([O-])c1cccc(-c2nc3sccn3c2-c2ccnc(NCCCNS(=O)(=O)c3cccc(F)c3)n2)c1
active: [1] 2.21% | [5] -14% | [6] -71.2% | [7] -37.8% | [8] -17.6% | [9] -4.71% | [10] -29.2% | [13] -11.6% | [15] 6.36% | [18] 3.04% | [19] -34.4%
inactive: [2] 21.3% | [3] 41.2% | [4] 39.8% | [11] 19.1% | [12] 18.7% | [14] 52.9% | [16] 10% | [17] 33.7%

CCN(CC)CC#CCOC(=O)[C@]1(C)CCC[C@@]2(C)[C@H]1CC(C=O)=C1C=C(C(C)C)CC[C@@H]12
inactive: [1] 40.9% | [3] 77.1% | [4] 57.2% | [5] 45.4% | [6] 42.8% | [7] 68.9% | [8] 73.2% | [9] 87.4% | [10] 88% | [11] 77.8% | [12] 77.6% | [13] 52.6% | [14] 77.1% | [15] 86.9% | [16] 101% | [17] 69.7% | [18] 50.4% | [19] 50.1%
active: [2] 9.02%

C/C(=C(/c1ccc(O)cc1)c1ccc(Cl)cc1)c1ccccc1
active: [1] -81.9% | [2] -66.6% | [3] -86.2% | [4] -94.6% | [5] -74.6% | [6] -98.9% | [7] -94.5% | [8] -95.7% | [9] -96.3% | [10] -85.1% | [11] -81% | [12] -90.5% | [13] -100% | [14] -63.7% | [15] -92.3% | [16] -54.2% | [17] -55.1% | [18] -61.2% | [19] -29.5%

COc1ccc(C/C(C)=C(\c2ccc(Cl)cc2)c2ccc(OCCN3CCCCCC3)cc2)cc1
inactive: [1] 43.1% | [2] 15.7% | [3] 84.6% | [4] 64.5% | [5] 69.2% | [6] 80% | [7] 93.2% | [8] 90% | [9] 91% | [10] 90.5% | [11] 91.7% | [12] 78.3% | [13] 67.9% | [14] 90.3% | [15] 86.4% | [17] 92.1% | [18] 61.6% | [19] 58.7%

S=c1[nH]nc(CSc2ncnc3c2c(-c2ccccc2)cn3-c2ccc(Cl)cc2)o1
inactive: [1] 117% | [2] 107% | [3] 94.6% | [4] 93.8% | [5] 88.1% | [6] 104% | [7] 89.1% | [8] 90.2% | [9] 115% | [10] 105% | [11] 92% | [13] 73% | [14] 114% | [15] 92.7% | [16] 76.2% | [17] 94.7% | [18] 90.2% | [19] 98.1%

Cc1ccc(S(=O)(=O)n2cc(-c3csc(-c4cn(C)c5ncccc45)n3)c3ccccc32)cc1
inactive: [1] 35.8% | [2] 19.3% | [3] 85% | [4] 51.9% | [5] 44.8% | [6] 39.4% | [7] 58.1% | [8] 51.2% | [9] 58.8% | [12] 77.6% | [13] 57.3% | [14] 91.3% | [15] 53% | [16] 48.1% | [17] 52.2% | [18] 37.4% | [19] 49.3%
